# Screening data from PubChem BioAssay.
# Shown are actives, neighbours in structure and some others; about 1.1% of the full set was active somewhere.
# NR5A2 inv ag – LRH-1 (NR5A2) inverse agonists, primary screen, cell-based, luminescence, HEK293T, StAR-luciferase reporter | AID 602396, 2012 | Nuclear receptor subfamily 5 group A member 2 (Homo sapiens), O00482 | inhibition, % at 3.6 µM | LRH-1 transfected, 24 h | actives 0.13% (n = 360,000);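 active = inhibition above the mean inhibition of all tested compounds plus 3 SD, cut at about 73% in these data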
# Target sequence (O00482 whole entry, looked up): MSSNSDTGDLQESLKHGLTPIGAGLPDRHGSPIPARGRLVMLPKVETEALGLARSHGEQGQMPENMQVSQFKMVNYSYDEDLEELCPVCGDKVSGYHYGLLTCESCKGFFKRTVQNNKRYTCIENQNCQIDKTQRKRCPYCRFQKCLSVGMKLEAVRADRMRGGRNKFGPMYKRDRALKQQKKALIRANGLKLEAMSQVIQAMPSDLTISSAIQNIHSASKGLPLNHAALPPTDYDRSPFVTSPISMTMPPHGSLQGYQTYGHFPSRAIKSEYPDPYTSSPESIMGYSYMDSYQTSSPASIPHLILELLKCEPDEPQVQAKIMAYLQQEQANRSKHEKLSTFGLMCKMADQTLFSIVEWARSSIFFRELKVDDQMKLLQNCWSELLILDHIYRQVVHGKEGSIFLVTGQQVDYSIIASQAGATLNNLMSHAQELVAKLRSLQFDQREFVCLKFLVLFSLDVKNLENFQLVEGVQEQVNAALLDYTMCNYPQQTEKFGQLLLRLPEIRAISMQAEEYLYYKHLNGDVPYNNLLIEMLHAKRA
# NCOA2 inhibitor – inhibition of GAL4-SRC2 driven luciferase reporter, primary screen, SRC2 inhibitor project, cell-based, luminescence; actives 0.17% (n = 370,000); Nuclear receptor coactivator 2 (Homo sapiens), Q15596; inhibition, % at 9 µM; HEK293 GAL4-SRC2 luciferase reporter; AID 651957, 2012;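 active = inhibition above the mean inhibition of all tested compounds plus 3 SD, set per campaign, cut at about 52% in these data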
# SRC3 inh – SRC3 coactivator transcriptional activity inhibitors, primary screen, cell-based, luminescence; HEK293 GAL4-SRC3 luciferase reporter; actives 0.17% (n = 360,000); Nuclear receptor coactivator 3 (Homo sapiens), Q9Y6Q9; inhibition, % at 3.6 µM;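 active = inhibition above a per-campaign cutoff, the mean of all compounds plus 3 SD, cut at about 60% in these data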;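 also: higher means less SRC3-driven luciferase light from the GAL4 reporter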
# GalR3 antag – GalR3 antagonists in HEK293 cells, primary screen, cell-based, fluorescence readout | HEK293 GalR3-CNG cAMP membrane potential fluorescence; galR3 body fused to GalR1 C-terminus | actives 0.44% (n = 360,000) | inhibition, % at 3 µM;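 active = inhibition above the screen-wide average plus 3 SD, cut at about 13% in these data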;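 also: forskolin and galanin both at EC90 stimulate the cells; cAMP rise reported by CNG channel membrane potential dye signal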
# NR2F2 inh – NR2F2 transcriptional activity inhibitors, primary screen, cell-based, luciferase reporter, HEK293T, luminescence | COUP transcription factor 2 (Homo sapiens), P24468 | HEK293T NGFI-A luciferase reporter | inhibition, % at 8.6 µM | actives 0.7% (n = 370,000) | AID 686940, 2013;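 active = inhibition above a per-plate cutoff, mean inhibition of test wells between control levels plus 3 SD, cut at about 38% in these data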;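 also: cells cotransfected with COUP-TFII expression vector driving the NGFI-A reporter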
# NCOA1 inh – SRC1 coactivator transcriptional activity inhibitors, primary screen, cell-based, luminescence | HEK293 GAL4-SRC1 luciferase reporter | inhibition, % at 3.6 µM | actives 0.12% (n = 360,000);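 active = inhibition above the campaign mean plus 3 SD, with each screening campaign given its own cutoff, cut at about 60% in these data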
# Gal4-VP16 ctr – Gal4-VP16 luciferase reporter inhibitors, counter-screen for COUP-TFII antagonist project, cell-based, luminescence, HEK293. inhibition, % at 8.5 µM. actives 25% (n = 2,500). shares compounds with NR2F2 inh; in the data active = inhibition above about 13%
# NR2F2 inh conf – NR2F2 transcriptional activity inhibitors, confirmation, cell-based, luciferase reporter, HEK293, triplicate; shares compounds with NR2F2 inh; HEK293 NGFI-A luciferase reporter, luminescence; inhibition, % at 8.5 µM; actives 45% (n = 2,500); AID 687008, 2013;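 active = mean inhibition over three repeats above a set limit taken from the earlier primary screen, cut at about 38% in these data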
# A number is an active result; 0 = inactive; - = no result given; ! = not active in a repeat.
SMILES,NR5A2 inv ag,NCOA2 inhibitor,SRC3 inh,GalR3 antag,NR2F2 inh,NCOA1 inh,Gal4-VP16 ctr,NR2F2 inh conf
Nc1ccc(Br)cc1C(=O)O,0,0,0,0,45,0,54,0
CCOc1ccc2[nH]c(=O)c(CN(Cc3ccco3)Cc3nnnn3Cc3ccccc3)cc2c1,0,0,0,0,0,0,-,-
CC(C)(C)C(=O)Nc1ccc(NC(=O)c2ccco2)nc1,75,82,78,0,84,79,78,95
COc1ccc(C=Cc2ccc3ccccc3n2)c(OC)c1,0,0,0,0,47,0,0,0
O=C(C(=Cc1ccccc1)CN1CCCCC1)c1ccccc1,77,0,0,0,52,0,72,95
O=C(c1cc(COc2ccc3ncccc3c2)on1)N1CCC[C@H]1CO,0,0,0,0,38,0,0,0
Nc1nc(=O)n(C2OC(CO)C(O)C2O)cc1F (configuration not stated),0,0,0,0,0,0,-,-
Cn1c(SCCc2ccccc2)nnc1-c1ccco1,-,0,-,-,0,-,-,-
CC(C)N1Cc2nnn(Cc3ccc(F)cc3)c2-c2cc(F)ccc2S1(=O)=O,-,0,-,-,0,-,-,-
CCN1/C(=C/C(C)=C/c2sc3ccccc3[n+]2CC)Sc2ccccc21,77,0,70,0,72!,0,26,74
COc1ccc(-c2cc(C)no2)cc1S(=O)(=O)NCCCN1CCCCCC1,0,0,0,0,0,0,-,-
CN(c1ncnc(N)c1[N+](=O)[O-])C1CCS(=O)(=O)C1 (configuration not stated),0,0,0,0,0,0,-,-
CCN(CC)Cc1c(O)ccc2occ(C(=O)c3ccc(OC)cc3)c12,0,0,0,0,0,0,-,-
CCOC(=O)c1cnc(-n2nc(C)cc2C)nc1NC1CCCC1,0,0,0,0,44,0,0,56
c1nc(NCC2CCCC2)c2cc(-c3ccc4c(c3)OCO4)ccc2n1,-,-,-,-,0,-,-,-
CCOC(=O)CCC(=O)N(CCN(C(=O)CCC(=O)OCC)c1ccccc1)c1ccccc1,0,0,0,0,0,0,-,-
Cc1cccnc1CN1CCN(C(=O)c2cc(COc3ccc4ncccc4c3)on2)CC1,0,0,0,0,63,0,0,38
O=[N+]([O-])c1cccc2ccc(N3CCOCC3)nc12,0,0,0,0,0,0,-,-
COc1ccc(NC(=O)c2ccccc2[N+](=O)[O-])cc1,0,0,0,0,0,0,-,-
CC(C)(C)C(=O)Nc1cc2nn(-c3ccccc3)nc2cc1Cl,83,73,81,0,87,82,72,101
CC(C)(C)CCN1C[C@@H]2C(CNC(=O)c3cc(Cl)cc(Cl)c3)[C@@H]2C1 (some centres not stated),-,-,-,-,0,-,-,-
COc1ccc(CC2C(=O)NC(C)C(=O)N(C)C3Cc4ccc(cc4)Oc4cc(ccc4O)CC(C(=O)NC(C)C(=O)NC(C)C(=O)N2C)N(C)C3=O)cc1 (configuration not stated),98,76,94,0,88,94,19,82
CC(C)(C)c1ccc(NC(=O)COc2ccc(-n3ccnc3)cc2)cc1,0,0,0,0,51,0,0,47
